Experimental findings from PubChem BioAssay AID1159606 (Sanford-Burnham Center for Chemical Genomics, 2016) are described below.

About 7,300 (2%) of roughly 360,000 compounds were called active. The sample holds actives, similar compounds and a random draw of the others, so the mix is not that of the screen. Cut-off read from the data, not from the text of the source: active = inhibition above about 50%; inactive = the rest.

This assay in a line: inhibitors of TWEAK-Fn14 signaling, primary screen, luciferase reporter cells, uHTS (AID 1159606). The conditions noted are these: TWEAK-stimulated Fn14 reporter cells, luciferase luminescence, 8 h; at 10 µM; active compounds read high. On the technique in general: In a reporter assay the amount or activity of a reporter protein is the signal.
By inhibition is commonly meant the drop in the measured response relative to a control, in per cent. As to `Cc1ccc(-n2c(C)cc(C(=O)CN3C(=O)C(=O)N(C4CCCC4)C3=O)c2C)cc1`, the inhibition is 40.7% (inactive).

Consider `O=[N+]([O-])c1ccc(F)cc1Oc1nc(-c2cccnc2)nc2ccccc12`, for which the inhibition is 55.1% (active). As to `Cc1ccc(-c2csc(NC3OC(=O)c4ccccc43)n2)cc1` (stereo unspecified), the inhibition is 85.8% (active). Turning to `c1ccc(Cc2c(-c3ccco3)nc3c4ccccc4ccn23)cc1`, the inhibition is 57.8% (active).

Turning to `COc1cccc2sc(Nc3nc(C)c(C(C)=O)s3)nc12`, the inhibition was 94.3% (active). With `CC1CC(=O)Nc2ccccc2N1C(=O)COc1ccc2cc(Br)ccc2c1` (stereo unspecified), the inhibition is -17.9% (inactive). As to `COC(=O)C1[C@H]2SC(C)(C)C(C(=O)OC)N2C(=O)N1Cc1nc2ccccc2s1` (stereo partly specified), the inhibition was 10% (inactive). On to `CCCCC(=O)Nc1c2c(nn1-c1ccc([N+](=O)[O-])cc1)CS(=O)(=O)C2`, for which the inhibition was -8.65% (inactive). For `C=C(C)C(=O)O[C@H]1C/C(C)=C\C(=O)/C=C(\C)[C@H](O)[C@@H]2OC(=O)C(=C)[C@@H]21` the value was 68.2% (active). For `C=CCSc1nnc2c(n1)-c1cccc3cccc-2c13` the value was -43.7% (inactive); for `CCN(CC)CCNC(=O)c1ccc(NS(=O)(=O)c2ccc3c(c2)OCCO3)cc1`, 2.79% (inactive); for `Oc1c(CN2CCOCC2)ccc(CN2CCOCC2)c1O`, 2.4% (inactive).

For the molecule `CCCS(=O)(=O)NC(=O)C1(C)CCCN(C(=O)c2cccs2)C1` (stereo unspecified), the inhibition was -4% (inactive). Turning to `CN(C)c1ccnc2sc3c(=O)n(Cc4ccccc4)cnc3c12`, the inhibition is 69.3% (active).

On to `COc1cccc(NS(=O)(=O)c2ccc3[nH]cc(C(=O)NCCCOC(C)C)c(=O)c3c2)c1`, for which the inhibition is -0.08% (inactive).

For `Cc1ccc(-c2nc3c(Cl)cc(C(F)(F)F)cn3c2Cc2cccc(Cl)c2)cc1`, the inhibition was 25.6% (inactive).

`O=C1N/C(=C/c2cccn2-c2ccccc2)C(=O)N1c1cccc(Cl)c1`: the inhibition is 62.3% (active). `CCOc1ccc(Br)cc1S(=O)(=O)N1CCC(C(=O)O)CC1`: the inhibition is 0.18% (inactive). As to `C/C(CC1CC(C)(C)OC1=O)=N/Nc1nc(-c2ccccc2)cs1` (stereo unspecified), the inhibition was -29.9% (inactive).

As to `CCN1CCC2(CC1)N=C(c1ccc(F)cc1)C(=S)N2C(=O)c1ccc(C)cc1`, the inhibition was 42.7% (inactive). For the molecule `COc1cccc(/C=C/C(=O)OCC(=O)N2CCN(c3ccccc3)CC2)c1`, the inhibition was 77.7% (active). For `N#Cc1ccccc1Sc1ccccc1C(=O)OCC(=O)NC1CCCCC1`, the inhibition is 1.09% (inactive). For `C=CCn1c(C)cc(C(=O)CN2C(=O)c3ccccc3C2=O)c1C` the value was 63.3% (active). Consider `CCOc1ccc(-c2c(C)n([O-])c3c([n+]2=O)CCCC3)cc1`, for which the inhibition was -15.2% (inactive).

Consider `COc1ccc(/C=C/C(=O)c2ccc(NS(=O)(=O)c3ccc(C)cc3)cc2)cc1O`, for which the inhibition was 60.9% (active). For `CCOC(=O)C1=C(CSc2nccn2C)NC(=O)NC1c1ccc(OC)cc1` (stereo unspecified), the inhibition is -0.26% (inactive).

As to `COc1nc(OC)nc(N(C)CCO)n1`, the inhibition is 5.06% (inactive). To `COc1ccc(OC)c(NC(=O)c2ccc3c(c2)CCN3S(C)(=O)=O)c1` belongs -3.45% (inactive); to `CC(=O)c1cccc(-c2cnc3c(NC=O)cc(-c4ccc(N(C)C)cc4)cn23)c1`, 19.9% (inactive). For `C=CCn1c(SCC(=O)NC(=O)Cc2ccccc2)nc2ccccc2c1=O`, the inhibition is 14% (inactive). To `O=C(Cc1ccc(Cl)cc1)NCc1nc(-c2ccccc2)no1` belongs -18% (inactive); to `COc1cnc(SCc2ccc(Cl)c(Cl)c2)nc1Cl`, -23.9% (inactive). Regarding `COc1ccc(OC)c(C(=O)c2coc3ccc(O)c(CN4CCOCC4)c23)c1`, the inhibition is 28.4% (inactive). On to `NC(=O)c1nnsc1-c1ccc(-c2snnc2C(N)=O)cc1`, for which the inhibition was 16.3% (inactive). Regarding `NC(=O)COC(=O)c1sc2cc(F)ccc2c1Cl`, the inhibition is -16.4% (inactive).

Consider `CCCn1c(N)c(N(CCOC)C(=O)C2CCCC2)c(=O)[nH]c1=O`, for which the inhibition is -6.44% (inactive).

Consider `COc1ccc(CNC(=O)c2cc(C(=O)C3CC3)c[nH]2)cc1`, for which the inhibition is -10.9% (inactive). To `COCCNC(=O)c1cc2c(Br)ccc(Br)c2nc1N` belongs 2.81% (inactive); to `COC(=O)[C@@]1(Cc2ccc(F)cc2)[C@H]2c3cc(C(=O)N(C)C)n(CCc4c[nH]c5ccc(OC)cc45)c3C[C@H]2CN1C(=O)c1ccccc1`, 34.5% (inactive). Take `O=C(Nc1ccncc1)c1c(F)cccc1F`: the inhibition is 66.7% (active). For `COc1ccc(CCNC(=O)COC(=O)Cc2cccc(F)c2)cc1` the value was -0.83% (inactive); for `CCN(CC)CCOc1ccc2c(c1)C(=NNC(=O)c1ccccn1)c1cc(OCCN(CC)CC)ccc1-2`, -85.7% (inactive).

Take `CCC(C(=O)OC)n1cnc2scc(-c3ccc(C)cc3)c2c1=O` (stereo unspecified): the inhibition is 0.23% (inactive).

Turning to `CC(C)CCNC(=O)c1ccc2c(Cl)c3c(nc2c1)CCC3`, the inhibition is 58.4% (active).

For `C=CCSc1nc2c(c(=O)[nH]1)C(C(C)C)C(C#N)=C(N)O2` (stereo unspecified), the inhibition was -24.9% (inactive). In the case of `O=C(Nc1cccc(NC(=O)N2CCN(c3ccccc3)CC2)c1)N1CCN(c2ccccc2)CC1`, the inhibition was 86.3% (active).

For the molecule `COCc1ccc(C(=O)NC2CC(C)(C)Cc3c2cnn3-c2ccc(C)cc2)o1` (stereo unspecified), the inhibition is 3.46% (inactive). Consider `Cc1cc(C)nc(Nc2n[nH]c(-c3ccccc3N)n2)n1`, for which the inhibition is 53.5% (active). Take `C#CCNC(=O)C1=C[C@@H](c2ccccc2)[C@H](CCCO)[C@@H](OCC)O1`: the inhibition was 4.59% (inactive). On to `O=C(CSc1ccc([N+](=O)[O-])cn1)Nc1ccc(N2CCOCC2)c(Cl)c1`, for which the inhibition is -16.6% (inactive).

For `Cc1nc(SCC(=O)c2ccccc2)c([N+](=O)[O-])[nH]1`, the inhibition is 9.51% (inactive).

As to `CCCCCCCCN1C(=O)[C@H](CC(=O)NCC23CC4CC(CC(C4)C2)C3)C[C@@]2(C(=O)OC)CCCCC=C12`, the inhibition was 8.39% (inactive). As for `CCn1c(N)c(Br)c(=O)[nH]c1=O`, the inhibition is 9.55% (inactive). In the case of `O=C(O)c1ccc2c(c1)C(=O)N(c1ccc(/C=C/C(=O)c3ccccc3)cc1)C2=O`, the inhibition is 75.5% (active).

Take `Cc1cc(C)cc(NC(=O)N2CCCCCCC2)c1`: the inhibition was -11.9% (inactive). To `CCOC(=O)c1c(N=CN(C)C)c(C#N)c2n1CCCC2` belongs -13.8% (inactive); to `O=C(N/N=C/c1cc([N+](=O)[O-])ccc1O)/C(=C\c1cccs1)NC(=O)c1ccccc1`, 5.24% (inactive). To `CC(C)n1cnc2c(Nc3cccc(Cl)c3)nc(N(CCO)CCCO)nc21` belongs 54.7% (active); to `COc1ccc(N(CC(=O)Nc2cc(OC)ccc2OC)S(=O)(=O)c2c(C)noc2C)cc1`, -0.61% (inactive); to `O=C(Nc1cccc(Cl)c1)Nc1ccccc1NS(=O)(=O)c1cccs1`, 10.4% (inactive). Regarding `COC(=O)c1ccc(OC(=O)c2nn(C)cc2Cl)c(OC)c1`, the inhibition was -9.75% (inactive). For `Cc1ccc(Cn2cc(C(=O)NN)c(=O)c3ccc(F)cc32)cc1` the value was -2.98% (inactive). As to `CCN(CC)S(=O)(=O)c1cccc(C(=O)NCC(=O)OCC(=O)NCc2ccccc2)c1`, the inhibition is 0.62% (inactive). Regarding `C=CCN(CC=C)C(=O)CN1C(=O)c2ccccc2C1=O`, the inhibition is 15.1% (inactive). As for `CC1(C)OC(=O)C2=C(C[C@@H](C3CCCC3)O[C@@H]2c2ccc(Cl)cc2)O1`, the inhibition was 1.8% (inactive). Turning to `CC(C)CC(CO)N1CCN(C(=O)c2ccc(Cl)cc2Cl)CCC1=O` (stereo unspecified), the inhibition is 10.3% (inactive). As for `Cc1cc(C)n2c(NCc3ccccc3)c(CC(C)C)nc2n1`, the inhibition is -7.32% (inactive).

For `Cc1ccccc1S(=O)(=O)N1[C@@H](c2cccc(Cl)c2)C(C(=O)OC(C)(C)C)=CC[C@H]1c1ccc(Cl)cc1`, the inhibition was -24.3% (inactive).

As to `COc1ccc(Sc2ccc(NC(=O)c3cccc(Cl)c3)cc2C#N)cc1`, the inhibition was 26.3% (inactive). Turning to `Cc1ccc(C2=NN(C(=O)COc3ncnc4ccccc34)C(c3ccco3)C2)cc1` (stereo unspecified), the inhibition was -54.3% (inactive). On to `COc1cccc(-c2nc3nc(C)cc(C)n3c2NC2CCCCC2)c1`, for which the inhibition is -20.7% (inactive). To `Cc1nn(Cc2ccc(F)cc2)c(C)c1NC(=O)c1noc2c1CCc1ccccc1-2` belongs 60.1% (active); to `CCCCNc1c(-c2ccc(OC)c(Sc3ccc(OC)cc3)c2)nc2ccc(Cl)cn12`, 5.14% (inactive); to `CCCCCc1ccc(-c2ccc(OCC)cc2)nc1`, -9.17% (inactive).

As to `CN(C)CCCOc1ccc(-c2ccc3nccn3c2)cn1`, the inhibition was -18.9% (inactive).

In the case of `CCOc1cc2[nH]c(=S)n(CCN3CCCCC3C)c(=O)c2cc1OCC` (stereo unspecified), the inhibition is -2.73% (inactive). `COc1ccc([C@H]2[C@H](C(C)=O)N3N=Cc4ccccc4C3C23C(=O)OC(C)(C)OC3=O)cc1` (stereo partly specified): the inhibition was 10.5% (inactive). With `CS/C(=C\C(=O)c1ccco1)Nc1ccccc1Cl`, the inhibition is -3.35% (inactive). Turning to `CC(C)CCOc1ccc(C(=O)C[N+]2(C)CCOCC2)cc1`, the inhibition was -7.15% (inactive). For `N#Cc1cccc(NC(=O)c2cc(C3CCCCN3C(=O)CCc3ccccc3)on2)c1` (stereo unspecified) the value was 26.1% (inactive); for `CCCCNC(=O)CSc1nc2ccc(NC(=O)CSc3nnc(N)s3)cc2s1`, 23.8% (inactive). For `CCN(CC)CCN(C)C(c1ccnc2ccccc12)c1nnnn1-c1ccc2c(c1)OCCO2` (stereo unspecified) the value was 29.9% (inactive). `O=C(NC(Nc1nc2ccc([N+](=O)[O-])cc2s1)(C(F)(F)F)C(F)(F)F)c1ccccc1`: the inhibition was 57.6% (active). For `Cc1ccccc1-n1nnc2c(=O)oc3ccccc3c21`, the inhibition was -3.42% (inactive). To `Cc1cccc(C(=O)Nc2nnc(S(=O)(=O)N3CCCCCC3)s2)c1` belongs -46.1% (inactive); to `O=C(NCC1CCCO1)c1cc2c([nH]c3ccccc32)c(-c2ccc(F)cc2)n1` (stereo unspecified), 51% (active); to `Cc1csc(SCC(=O)Nc2ccc(C)c(S(=O)(=O)N(C)C)c2)n1`, -4.8% (inactive). For `CNc1cncc(-c2ccc(NS(C)(=O)=O)cc2)n1` the value was 34.6% (inactive); for `COC(=O)[C@]12CCCCC=C1N(Cc1ccccc1)C(=O)[C@H](CC(=O)NCc1ccc(C)o1)C2`, 9.51% (inactive); for `Clc1ccc(-n2nnnc2-c2cnc(-c3ccccn3)nc2-c2cccs2)cc1`, 10% (inactive). Consider `O=C(COC(=O)/C=C/c1ccc(Cl)cc1)NC1CCS(=O)(=O)C1` (stereo unspecified), for which the inhibition is -27.7% (inactive). With `O=C(Nc1cccc(S(=O)(=O)Nc2ccc(Cl)cc2)c1)c1ccc2c(c1)OCCO2`, the inhibition was 78.2% (active). Turning to `CCOc1ccccc1/C=N/Nc1nc2ccccc2o1`, the inhibition was 15.2% (inactive).

Consider `CC(C)C[C@@H]1Cc2[nH][nH]c(=O)c2[C@H](CCc2ccccc2)O1`, for which the inhibition was 17% (inactive). Take `Cn1c(-c2ccc(F)cc2)cc2onc(-c3ccccc3Cl)c2c1=O`: the inhibition was 6.49% (inactive). Take `CC1CC(=S)Nc2ccccc2N1Cc1ccccc1` (stereo unspecified): the inhibition is 13.5% (inactive).
